As usually defined, the AC50 is the midpoint of the concentration-response curve, whichever way the signal moves.

Activity calls are given as the source filed them. The calls were made as follows: active = hit-call score of the fitted dose curve at least 0.9, where 1 is the maximum; inactive = score below 0.9.

Among the data in PubChem BioAssay (EPA / NIEHS) are outcome and AC50 values, retold here.

Experiment [1] in a line: ATG_E_Box_CIS: Attagene CIS-FACTORIAL HepG2 Assay for human Enhancer Box (E-box) (AID 2282936). Particulars: HepG2 E-box cis-reporter transcription, actives raise or lower the signal. Put shortly:
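DMSO served as negative control and baseline for bidirectional fitting. Human hepatoma HepG2 cells, transiently transfected with cis-reporter constructs, were dosed 24 h; reporter mRNA read by RT-PCR and capillary electrophoresis.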

Experiment [2] in a line: ATG_M_61_CIS: Attagene CIS-FACTORIAL HepG2 Assay for M61 Transcription Factor (Internal Marker) (AID 2282937). Particulars: HepG2 Attagene CIS-FACTORIAL M61 internal marker reporter; actives raise or lower the signal. Put shortly:
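HepG2 cells transiently transfected with cis-element-driven multiple reporter transcription units, dosed for 24 h. Reporter mRNA measured by RT-PCR, 6-FAM primer-extension labelling, HpaI digestion and capillary electrophoresis; bidirectional fit versus DMSO baseline.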

Experiment [3] can be described thus: ATG_EGR_CIS: Attagene CIS-FACTORIAL HepG2 Assay for human Early Growth Response 1 (EGR1) (AID 2282938). As to conditions: HepG2 Attagene CIS-FACTORIAL EGR reporter mRNA; actives raise or lower the signal. The method in brief:
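HepG2 cells transiently transfected with cis-promoter-driven multiplexed reporter transcription units; reporter mRNA measured 24 h after compound dosing by RT-PCR, 6-FAM primer extension, HpaI digestion and capillary electrophoresis. Bidirectional fit versus DMSO baseline.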

The nature of experiment [4]: ATG_M_19_CIS: Attagene CIS-FACTORIAL HepG2 Assay for M19 Transcription Factor (Internal Marker) (AID 2282939). As to conditions: HepG2 Attagene CIS-FACTORIAL M19 internal marker reporter; actives raise or lower the signal. The method in brief: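 Chemical-treated HepG2 (24 h) with MRTU constructs; reporter transcripts detected by fluorescent RT-PCR fragment analysis on capillary electrophoresis. Internal background marker, DMSO as baseline.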

Experiment [5] can be described thus: ATG_ERE_CIS: Attagene CIS-FACTORIAL HepG2 Assay for Estrogen Response Element (ERE) (AID 2282940). Particulars: HepG2 ERE cis-reporter, Attagene RNA transcript; actives raise or lower the signal. The method in brief:
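Human liver cells (HepG2) bearing transiently transfected, promoter-regulated reporter units were exposed 24 h. Reporter mRNA induction was detected by capillary electrophoresis of labelled RT-PCR products and fitted bidirectionally to DMSO.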

Experiment [6] in a line: ATG_Ets_CIS: Attagene CIS-FACTORIAL HepG2 Assay for human Erythroblast Transformation Specific (ETS) (AID 2282941). Particulars: HepG2 ETS cis-reporter transcription, actives raise or lower the signal. The method in brief: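 Steps: transfect HepG2 with multiple reporter units; treat compound 24 h; isolate RNA, DNase-treat, reverse-transcribe; PCR-amplify, label with 6-FAM, digest with HpaI; separate by capillary electrophoresis. Activity fitted both directions versus DMSO.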

Experiment [7] concerns the target Hepatocyte nuclear factor 3-beta (Homo sapiens) (UniProt Q9Y261). In words: ATG_FoxA2_CIS: Attagene CIS-FACTORIAL HepG2 Assay for human Forkhead box A2 (FOXA2) (AID 2282942). Particulars: HepG2 cis-reporter transcription factor activity, 24 h; actives raise or lower the signal. The method in brief:
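HepG2 cells transiently transfected with multiple cis-regulated reporter transcription units, dosed for 24 h. Reporter mRNA measured by RT-PCR, 6-FAM labelling, HpaI digestion and capillary electrophoresis; bidirectional fitting against DMSO baseline.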

Experiment [8] can be described thus: ATG_FoxO_CIS: Attagene CIS-FACTORIAL HepG2 Assay for human Forkhead box O (FoxO) (AID 2282943). As to conditions: HepG2 Attagene cis-reporter, FoxO element, mRNA; actives raise or lower the signal. The method in brief: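 HepG2, transient MRTU transfection (cis element, endogenous TFs). Dose 24 h. TriZol RNA → oligo(dT) RT → PCR → 6-FAM primer extension → HpaI cut → CE. Gain/loss vs DMSO.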

Experiment [9] in a line: ATG_GATA_CIS: Attagene CIS-FACTORIAL HepG2 Assay for human GATA Binding Protein (AID 2282944). As to conditions: HepG2 GATA cis-element reporter, Attagene multiplex mRNA; actives raise or lower the signal. Put shortly: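 Transfected cis-reporter HepG2 cells were treated with chemicals for 24 hours. Total RNA was then converted to cDNA, amplified with reporter-specific primers and analysed by fluorescent capillary electrophoresis, using DMSO-treated wells as baseline.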

A short description of experiment [10]: ATG_GLI_CIS: Attagene CIS-FACTORIAL HepG2 Assay for human Zinc Finger Protein GLI1 (AID 2282945). Particulars: HepG2, Attagene cis-factorial reporter mRNA, GLI element; actives raise or lower the signal. Put shortly:
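Bidirectional curve fits relative to DMSO, using reporter mRNA levels from RT-PCR plus capillary electrophoresis. Cells were HepG2 transiently carrying cis-regulated reporter constructs, harvested 24 h after dosing.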

Experiment [11] concerns the target Bile acid receptor (Homo sapiens) (UniProt Q96RI1). In words: ATG_IR1_CIS: Attagene CIS-FACTORIAL HepG2 Assay for human Nuclear Receptor Subfamily 1 Group H Member 4 (NR1H4), IR1 submotif (AID 2282946). As to conditions: IR1 reporter transcription, actives raise or lower the signal. The method in brief: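 Cells (human HepG2) carry transiently transfected cis-promoter reporter transcription units. Compounds are incubated 24 h, total RNA is reverse-transcribed and amplified, and labelled fragments are resolved by capillary electrophoresis. Curves use DMSO as baseline.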

Experiment [12] can be described thus: ATG_GRE_CIS: Attagene CIS-FACTORIAL HepG2 Assay for human Glucocorticoid Response Elements (GRE) (AID 2282947). As to conditions: HepG2 GRE cis-reporter, Attagene multiplex mRNA; actives raise or lower the signal. Put shortly:
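Assay uses human hepatoma HepG2 cells transfected with cis-promoter reporter units, exposed 24 h. mRNA from reporters detected by RT-PCR plus capillary electrophoresis; DMSO serves as negative control and baseline.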

A short description of experiment [13]: ATG_ISRE_CIS: Attagene CIS-FACTORIAL HepG2 Assay for human Interferon Regulatory Factor 1 (IRF1) binding to an Interferon-Stimulated Response Element (ISRE) (AID 2282948). As to conditions: HepG2 ISRE cis-reporter (Attagene), mRNA transcription readout; actives raise or lower the signal. The method in brief: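 Transfected HepG2 (multiple reporter transcription units, cis elements) dosed 24 h. RNA → oligo(dT) RT → PCR → 6-FAM primer extension → HpaI → CE. DMSO = negative control/baseline.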

A short description of experiment [14]: ATG_M_06_CIS: Attagene CIS-FACTORIAL HepG2 Assay for M06 Transcription Factor (Internal Marker) (AID 2282950). As to conditions: HepG2 Attagene CIS-FACTORIAL M06 internal marker reporter; actives raise or lower the signal. The method in brief:
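Cells (HepG2, transiently carrying cis-driven reporter units) receive chemical for 24 h before RNA isolation. Reporter cDNA is PCR-amplified, FAM-labelled by primer extension, HpaI-digested and sized on a capillary analyser.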

Experiment [15] concerns the target Hypoxia-inducible factor 1-alpha (Homo sapiens) (UniProt Q16665). In words: ATG_HIF1a_CIS: Attagene CIS-FACTORIAL HepG2 Assay for human Hypoxia Inducible Factor 1 (HIF1A) (AID 2282951). As to conditions: HepG2 Attagene cis-factorial HIF1a reporter transcription; actives raise or lower the signal. Put shortly: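 HepG2 cells transiently transfected with multiplexed cis-promoter reporter units; reporter mRNA read 24 h after dosing by RT-PCR, 6-FAM primer-extension labelling, HpaI digestion and capillary electrophoresis. Bidirectional fit versus DMSO baseline.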

The target in experiment [16] is Hepatocyte nuclear factor 6 (Homo sapiens) (UniProt Q9UBC0). In words: ATG_HNF6_CIS: Attagene CIS-FACTORIAL HepG2 Assay for human Hepatocyte Nuclear Factor 6 (HNF6) (AID 2282952). As to conditions: HepG2 Attagene cis-factorial HNF6 reporter transcription; actives raise or lower the signal. The method in brief: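 Cells are HepG2 carrying transiently transfected cis-promoter reporter units. Treatment lasts 24 h, after which reporter transcripts are reverse-transcribed, amplified, FAM-labelled and sized by capillary electrophoresis. DMSO serves as baseline.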
Hepatocyte nuclear factor 6 (Homo sapiens), sequence (Q9UBC0 whole entry, looked up): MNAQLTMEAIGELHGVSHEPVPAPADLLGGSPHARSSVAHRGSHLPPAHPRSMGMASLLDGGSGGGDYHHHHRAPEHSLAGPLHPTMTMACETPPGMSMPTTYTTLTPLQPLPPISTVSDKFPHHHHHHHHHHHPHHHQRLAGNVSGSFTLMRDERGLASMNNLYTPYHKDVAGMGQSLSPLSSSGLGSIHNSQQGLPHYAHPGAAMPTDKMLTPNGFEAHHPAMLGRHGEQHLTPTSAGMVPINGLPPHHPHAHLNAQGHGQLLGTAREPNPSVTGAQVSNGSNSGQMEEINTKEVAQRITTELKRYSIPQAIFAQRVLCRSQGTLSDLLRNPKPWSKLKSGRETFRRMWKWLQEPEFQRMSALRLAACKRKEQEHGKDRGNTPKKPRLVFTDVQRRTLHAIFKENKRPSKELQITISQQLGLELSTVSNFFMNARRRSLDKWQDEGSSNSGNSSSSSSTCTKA

Experiment [17] concerns the target Heat shock factor protein 1 (Homo sapiens) (UniProt Q00613). Description: ATG_HSE_CIS: Attagene CIS-FACTORIAL HepG2 Assay for human Heat Shock Transcription Factor 1 (HSE) (AID 2282953). Particulars: HepG2 HSE cis-reporter, Attagene RNA transcription; actives raise or lower the signal. The method in brief: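 Liver-derived HepG2 cells carry transiently introduced multiple reporter units governed by cis promoters. Reporter RNA measured 24 h post-dose through reverse transcription, PCR amplification, fluorescent labelling and capillary electrophoresis, normalised to DMSO.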

The nature of experiment [18]: ATG_MRE_CIS: Attagene CIS-FACTORIAL HepG2 Assay for human Metal Responsive Element (MRE) (AID 2282954). Particulars: HepG2 MRE cis-reporter transcription, Attagene multiplex; actives raise or lower the signal. The method in brief: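 After a 24 h chemical exposure, transiently transfected HepG2 cells yield RNA whose reporter sequences are amplified, FAM-labelled and sized by capillary electrophoresis. Curves are fitted bidirectionally relative to DMSO.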

Experiment [19] is described as follows: ATG_M_32_CIS: Attagene CIS-FACTORIAL HepG2 Assay for M32 Transcription Factor (Internal Marker) (AID 2282949).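 Also: background control marker of the multiplexed CIS panel rather than a real target.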 Particulars: HepG2 Attagene cis-factorial M32 reporter, mRNA; actives raise or lower the signal. Put shortly: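 Internal background marker read-out: RT-PCR/capillary electrophoresis fluorescence of reporter transcripts from transiently transfected HepG2 cells after 24 h chemical exposure. Activity fitted bidirectionally relative to DMSO negative control.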

Experiment [20] in a line: ATG_PBREM_CIS: Attagene CIS-FACTORIAL HepG2 Assay for human Phenobarbital-responsive Enhancer Module (PBREM) (AID 2282955). As to conditions: HepG2 PBREM cis-reporter, Attagene multiplexed transcription; actives raise or lower the signal. Put shortly:
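HepG2 cells transiently transfected with multiple cis-regulated reporter transcription units; endogenous factor activity at the PBREM element measured as reporter mRNA 24 h after dosing, via RT-PCR and capillary electrophoresis of fluorescent fragments; bidirectional fitting versus DMSO.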

Bile acid receptor (Homo sapiens), sequence (Q96RI1 whole entry, looked up, the tested form may be a part): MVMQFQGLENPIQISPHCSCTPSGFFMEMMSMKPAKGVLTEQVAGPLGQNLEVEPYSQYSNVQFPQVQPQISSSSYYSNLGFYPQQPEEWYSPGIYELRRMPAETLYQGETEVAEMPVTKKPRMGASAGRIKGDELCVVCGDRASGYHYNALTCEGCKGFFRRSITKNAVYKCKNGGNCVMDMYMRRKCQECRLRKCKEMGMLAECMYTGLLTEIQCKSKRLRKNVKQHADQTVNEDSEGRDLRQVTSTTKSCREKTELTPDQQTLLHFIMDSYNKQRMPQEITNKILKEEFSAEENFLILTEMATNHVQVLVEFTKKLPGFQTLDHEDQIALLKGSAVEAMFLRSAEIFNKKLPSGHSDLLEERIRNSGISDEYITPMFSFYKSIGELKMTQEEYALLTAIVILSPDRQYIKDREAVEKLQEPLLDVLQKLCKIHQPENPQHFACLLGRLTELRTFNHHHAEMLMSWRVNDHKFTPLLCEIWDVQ
Hepatocyte nuclear factor 3-beta (Homo sapiens), sequence (Q9Y261 whole entry, looked up): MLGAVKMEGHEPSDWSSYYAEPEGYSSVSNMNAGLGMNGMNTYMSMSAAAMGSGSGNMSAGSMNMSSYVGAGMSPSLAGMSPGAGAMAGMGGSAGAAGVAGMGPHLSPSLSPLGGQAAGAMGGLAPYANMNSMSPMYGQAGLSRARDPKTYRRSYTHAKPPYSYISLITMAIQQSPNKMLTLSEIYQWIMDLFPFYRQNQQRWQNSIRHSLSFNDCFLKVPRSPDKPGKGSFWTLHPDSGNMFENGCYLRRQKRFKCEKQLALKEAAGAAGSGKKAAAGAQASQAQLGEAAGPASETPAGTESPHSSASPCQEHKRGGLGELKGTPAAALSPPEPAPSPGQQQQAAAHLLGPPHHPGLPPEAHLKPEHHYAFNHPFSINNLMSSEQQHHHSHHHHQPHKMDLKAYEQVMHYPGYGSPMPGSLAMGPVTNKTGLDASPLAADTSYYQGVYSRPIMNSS
Hypoxia-inducible factor 1-alpha (Homo sapiens), sequence (Q16665 whole entry, looked up): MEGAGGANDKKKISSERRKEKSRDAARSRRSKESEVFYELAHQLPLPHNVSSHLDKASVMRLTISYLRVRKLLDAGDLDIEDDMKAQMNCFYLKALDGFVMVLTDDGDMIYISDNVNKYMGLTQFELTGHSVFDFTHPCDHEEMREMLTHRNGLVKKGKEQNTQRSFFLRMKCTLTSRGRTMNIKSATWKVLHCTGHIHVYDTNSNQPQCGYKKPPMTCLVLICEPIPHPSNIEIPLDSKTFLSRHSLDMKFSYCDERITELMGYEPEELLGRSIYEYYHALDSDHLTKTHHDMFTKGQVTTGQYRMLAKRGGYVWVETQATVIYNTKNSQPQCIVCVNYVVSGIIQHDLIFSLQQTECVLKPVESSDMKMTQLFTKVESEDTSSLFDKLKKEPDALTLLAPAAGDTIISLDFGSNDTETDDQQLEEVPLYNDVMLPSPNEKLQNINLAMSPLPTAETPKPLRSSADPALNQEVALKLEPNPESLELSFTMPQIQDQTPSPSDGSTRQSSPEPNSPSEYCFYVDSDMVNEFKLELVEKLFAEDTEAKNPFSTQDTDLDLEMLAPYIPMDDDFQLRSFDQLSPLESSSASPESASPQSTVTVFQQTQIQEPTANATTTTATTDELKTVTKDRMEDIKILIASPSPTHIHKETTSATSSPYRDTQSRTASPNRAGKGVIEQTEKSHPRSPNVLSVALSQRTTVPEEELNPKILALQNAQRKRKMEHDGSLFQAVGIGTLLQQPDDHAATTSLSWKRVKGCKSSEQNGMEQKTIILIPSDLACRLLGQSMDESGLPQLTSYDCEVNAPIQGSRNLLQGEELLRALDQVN
Heat shock factor protein 1 (Homo sapiens), sequence (Q00613 whole entry, looked up): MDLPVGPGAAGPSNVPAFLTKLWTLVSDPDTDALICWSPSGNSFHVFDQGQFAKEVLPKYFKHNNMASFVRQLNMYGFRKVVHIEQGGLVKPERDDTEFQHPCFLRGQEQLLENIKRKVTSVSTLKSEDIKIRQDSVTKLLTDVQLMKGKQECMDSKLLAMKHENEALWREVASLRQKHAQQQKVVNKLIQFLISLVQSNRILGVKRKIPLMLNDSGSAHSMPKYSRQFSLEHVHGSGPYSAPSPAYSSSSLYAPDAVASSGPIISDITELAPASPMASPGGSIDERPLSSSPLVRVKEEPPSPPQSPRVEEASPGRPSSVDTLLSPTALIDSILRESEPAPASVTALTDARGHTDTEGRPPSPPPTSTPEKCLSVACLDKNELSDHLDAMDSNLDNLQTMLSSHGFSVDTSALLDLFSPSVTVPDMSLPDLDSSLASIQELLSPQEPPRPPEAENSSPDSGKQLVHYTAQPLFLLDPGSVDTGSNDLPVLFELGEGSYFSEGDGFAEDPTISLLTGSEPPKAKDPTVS

With `C1CN(SSN2CCOCC2)CCO1`, the result in experiment [1], in experiment [2], in experiment [3], in experiment [4], in [5] and in experiment [6] was inactive. The compound was called inactive in [7], in [8], in [9], in [10], in experiment [11] and in experiment [12]. The result in experiment [13], in experiment [14], in experiment [15], in experiment [16] and in experiment [18] was inactive. In addition, in [17], the AC50 was 44.4 µM (active).

Regarding `Cn1c(=O)[nH]c2ncn(C)c2c1=O`, the outcome in experiment [1], in experiment [2], in [3], in [4], in experiment [5] and in experiment [6] was inactive. In addition, the compound was called inactive in experiment [7], in [8], in experiment [9], in experiment [10], in experiment [11] and in [12]. Moreover, the compound was called inactive in experiment [13], in [14], in experiment [16], in experiment [17] and in experiment [18].

On to `CCc1c(C(=O)O)c(=O)cnn1-c1ccc(Cl)cc1`, for which the outcome in experiment [1], in experiment [2], in [3], in experiment [4], in [6] and in experiment [7] was inactive. The result in [8], in [9], in experiment [10], in experiment [11], in [12] and in experiment [13] was inactive. In addition, the compound was classed as inactive in experiment [19], in experiment [14], in experiment [15], in [16], in [17] and in experiment [18]. Further, the AC50 in experiment [5] is 28.5 µM (active).

`COC(=O)C1=C(C)NC(C)=C(C(=O)OCC(C)C)C1c1ccccc1[N+](=O)[O-]` (stereo not drawn): the AC50 in experiment [1] is 18.6 µM (active); in experiment [13] it was 11.1 µM (active); in experiment [15], 18 µM (active). In addition, the result in experiment [2], in experiment [3], in [4], in experiment [5], in experiment [6] and in experiment [7] was inactive. The compound was classed as inactive in [8], in experiment [9], in experiment [10], in [11], in experiment [12] and in experiment [19]. Besides, the result in experiment [14], in [16], in [18] and in experiment [20] was inactive.
